# Shown are actives, neighbours in structure and some others; about 2.3% of the full set was active somewhere.
# M1 antag: blocks human M1 muscarinic receptor; P11229; CHO-K1 hM1, Fluo-8 calcium fluorescence, ACh EC80 antagonist; inhibition, % at 3 µM; actives 1.3% (n = 360,000); AID 588852;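 active means percent inhibition above its own plate's cutoff, namely the mean of that plate's compound wells plus 3 SD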;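 further: peak over basal fluorescence ratio during 140 s after agonist addition; 0% = ACh EC80 plus DMSO and 100% = DMSO alone without agonist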
# Target sequence (P11229 whole entry, looked up): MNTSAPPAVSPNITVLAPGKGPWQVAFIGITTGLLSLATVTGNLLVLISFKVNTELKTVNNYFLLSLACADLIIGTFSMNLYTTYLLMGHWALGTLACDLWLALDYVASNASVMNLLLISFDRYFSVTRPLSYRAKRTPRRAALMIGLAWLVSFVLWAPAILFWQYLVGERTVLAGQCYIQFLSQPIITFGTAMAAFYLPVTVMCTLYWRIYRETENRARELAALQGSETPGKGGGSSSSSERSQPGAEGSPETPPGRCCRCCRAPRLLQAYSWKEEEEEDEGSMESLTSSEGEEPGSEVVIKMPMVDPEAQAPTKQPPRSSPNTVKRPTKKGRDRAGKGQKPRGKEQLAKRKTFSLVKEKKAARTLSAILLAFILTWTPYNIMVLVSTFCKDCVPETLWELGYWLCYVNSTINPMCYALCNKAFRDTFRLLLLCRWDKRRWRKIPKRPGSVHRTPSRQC
# M1 ag: human M1 muscarinic receptor agonism; AID 588814; actives 0.33% (n = 360,000); CHO-K1 hM1, Fluo-8 calcium fluorescence, agonist mode; 0% DMSO, 100% acetylcholine EC100; activation, % at 3 µM;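 active means activation above the run's mean compound activation plus 3 SD, cut at about 16% in these data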;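 further: peak over basal fluorescence ratio within a 140 s kinetic read after compound addition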
# CHO-K1 Ca PAM: nonselective activator or artifact in parental CHO-K1 calcium assay; activation, % at 3 µM; ATP EC20, Fluo-8 calcium fluorescence; 0% at ATP EC20, 100% at ATP max; actives 0.02% (n = 360,000);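 active means activation above the run cutoff, the mean activation of all test compounds plus 3 SD, cut at about 40% in these data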;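 further: peak over basal fluorescence ratio in a 140 s read after ATP addition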
# CHO-K1 Ca antag: counter-screen for M1 antagonists: effect in parental CHO-K1 cells; ATP-induced calcium, Fluo-8 fluorescence; inhibition, % at 3 µM; actives 0.6% (n = 360,000); AID 602250;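 active means inhibition above a per-plate cutoff, the plate's mean sample inhibition plus 3 SD, cut at about 24% in these data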;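 further: 0% = DMSO plus EC80 ATP and 100% = DMSO alone without ATP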
# CHRM1 PAM: potentiates human M1 receptor response to acetylcholine | P11229 | CHO-K1 hM1, Fluo-8 calcium fluorescence, ACh EC20; 0% = ACh EC20, 100% = maximal ACh | activation, % at 3 µM | actives 0.088% (n = 360,000); in the data active means activation above about 19%, passing the limit was not always enough
# CHO-K1 Ca ag: counter-screen for M1 agonists: effect in parental CHO-K1 cells. Fluo-8 calcium fluorescence; scaled to maximal ATP response, vehicle zero. activation, % at 3 µM. actives 0.48% (n = 360,000). AID 602248; in the data active means activation above about 15%;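 further: untransfected CHO-K1 host cells lacking M1 receptor as counterscreen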
# * = called active by the depositor; x = no result shown.
SMILES,M1 antag,M1 ag,CHO-K1 Ca PAM,CHO-K1 Ca antag,CHRM1 PAM,CHO-K1 Ca ag
O=C(Nc1cccc(-c2cnc3ccccc3n2)c1)c1ccccc1,-4.1,1.6,-15.3,13.3,3.7,0.0
Cc1cc(C)cc(N(CC(=O)NC2CCC(C)CC2)S(=O)(=O)c2c(C)[nH]c(=O)[nH]c2=O)c1 (centres undefined),-8.1,-3.5,26.9,-20.4,8.9,1.0
Nn1c(SCC(=O)N2CCOCC2)nnc1-c1cccnc1,-2.0,-3.1,4.6,-0.8,5.0,0.2
CCN(Cc1ccc(C#CCCO)cc1)CC1CCCN(CCc2cccc(F)c2)C1 (centres undefined),51.9*,-8.2,1.5,2.3,-28.4,0.3
O=C(CNC(=O)c1ccc(Br)o1)NNC(=O)COc1ccccc1Cl,4.1,-0.6,-1.0,-9.4,1.8,0.1
O=C(Nc1ccc(Br)c(C(F)(F)F)c1)c1ccc(C(F)(F)F)cc1,63.4*,-0.3,-5.3,15.5,-23.2,12.5
Cc1cnc(C(=O)OC(C)C(=O)NCc2ccccc2)cn1 (centres undefined),-3.5,-2.9,-3.0,-3.2,5.5,0.3
Cc1ccc(S(=O)(=O)N2CCCC2C(=O)n2nc(C)cc2C)cc1 (centres undefined),-8.6,-4.5,15.3,-4.7,7.8,-0.1
CN1CCC(OC(=O)COc2ccc(F)cc2)CC1,-13.4,-7.9,21.0,-18.8,7.6,1.4
CSc1ccc(C(=O)C2CCCN(Cc3cccc4nccnc34)C2)cc1 (centres undefined),67.8*,-7.6,18.6,-19.8,-25.0,2.1
COc1cc(CN2CCc3ccc(NC(=O)CCc4ccccc4OC)cc3C2)ccc1O,-19.5,-6.0,11.6,1.9,6.3,2.5
Cc1c(CCC(=O)O)c(=O)oc2cc3occ(-c4ccc(Br)cc4)c3cc12,-9.3,2.5,8.9,-7.1,12.9,6.6
Cc1c(CCOC(=O)C23CC4CC(CC(C)(C4)C2)C3)sc[n+]1Cc1ccccc1,99.8*,-5.4,-3.9,12.4,-22.7,-0.6
COc1ccc(C2(C)NC(=O)N(CC(=O)c3cc(C)n(C4CC4)c3C)C2=O)cc1 (centres undefined),-0.4,39.7*,3.8,3.8,5.5,30.0*
CCCc1cc(C(=O)OCC(=O)N2CCN(c3ccc(OC)cc3)CC2)sc1C,-2.8,-5.9,11.0,-27.9,3.0,2.3
Cc1ccccc1NC(=O)c1ccc(F)c(S(=O)(=O)N2CCCCC2)c1,-6.9,-0.7,-0.3,1.6,5.5,19.2*
COc1ccc(OC)c(C2C(C#N)=C(N)Oc3c2c(C)nn3-c2ccc(C)cc2)c1 (centres undefined),-15.9,-2.0,-8.5,28.0*,-4.1,-0.4
COc1cccc(C(=O)Nc2c3c(nn2-c2ccc(Cl)cc2)CS(=O)(=O)C3)c1OC,-2.6,-1.9,-2.2,-0.7,1.4,2.5
Cc1cn([C@@H](CCCCNC(=O)OC(C)(C)C)C(=O)NCCCCCCCCCCC(=O)N2CCN(C(=O)OC(C)(C)C)CC2)nn1,43.8*,-2.4,-5.0,3.6,-28.3,15.8*
CCCN(C(=O)c1cccc(S(=O)(=O)N2CCN(Cc3ccccc3)CC2)c1)C1CCS(=O)(=O)C1 (centres undefined),-9.3,-2.0,-14.3,-4.6,12.0,-0.1
CC(C)C(C(=O)Nc1nccs1)c1ccc(Cl)cc1 (centres undefined),5.5,-7.6,26.4,-19.2,-12.8,1.6
COc1ccccc1C(=O)NC(=O)COC(=O)c1cccc(C)c1O,1.1,-3.5,-11.1,13.6,1.6,15.1*
COc1cc(C2Nc3ccccc3C(=O)N2NS(C)(=O)=O)c([N+](=O)[O-])cc1OC (centres undefined),-4.0,-3.1,7.4,-7.4,27.3*,-0.2
CCCC1/C(=N/O)CC(c2ccccc2)NC1c1ccccc1 (centres undefined),23.9,-5.4,-16.1,37.0*,-20.4,17.9*
O=C(Nc1nnc(SCc2ccccc2)s1)C1=COCCO1,8.9,-7.5,-16.6,-0.8,-9.7,1.9
SMILES,M1 antag,M1 ag,CHO-K1 Ca PAM,CHO-K1 Ca antag,CHRM1 PAM,CHO-K1 Ca ag
CC1=C(C(=O)N2CCCCCC2)CC(CC(=O)NC2CC2)C(=O)N1Cc1ccccc1 (centres undefined),11.7,-3.7,19.7,10.1,2.5,0.2
Cc1ccc(-n2ncc3c(N4CCN(c5ccccc5)CC4)ncnc32)c(C)c1,24.1*,3.0,-3.8,15.5,-16.9,4.8
Cc1ccccc1NC(=O)N1CCCC(c2nc(-c3ccc(C(C)C)cc3)no2)C1 (centres undefined),13.5,-1.9,1.4,6.9,-5.4,16.7*
Cc1ccc(C(=O)c2cn[nH]c2-c2cc(Cl)ccc2O)cc1,10.1,-1.9,16.4,0.1,-4.2,18.5*
O=CNC1(c2ccccc2)CCCCC1,-12.9,-3.4,6.1,-13.8,8.4,0.2
O=C(O)CCn1nc(-c2ccc(F)cc2)cc(Cc2ccccc2)c1=O,11.7,-4.2,11.1,-10.8,-3.1,0.8
Cc1cc(OCc2cc(C(=O)N3CCC(Oc4cccnc4)CC3)no2)cc(C)c1Cl,30.8*,-0.9,-12.6,25.5*,-8.6,13.2
CCN(CC)CCOC(=O)c1ccc(NC(=O)CCCN2C(=O)/C(=C\c3cccs3)SC2=S)cc1,43.2*,-5.1,5.8,1.7,-21.2,1.2
CC(=O)c1sc(NC(=O)CSCc2c(C)noc2C)nc1-c1ccccc1,12.3,-4.6,6.6,-1.0,-5.5,0.1
CNC(=S)NNC(=O)c1cn(C)nc1C,6.9,0.5,-14.7,24.2*,6.0,-0.7
C=CCN1C(=O)c2ccc(C(=O)N3CCN(S(=O)(=O)c4cccc(Cl)c4)CC3)cc2C1=O,-16.1,0.0,9.9,-9.7,5.9,3.8
O=[N+]([O-])c1ccc([N+](=O)[O-])c(Nc2ccc(N3CCOCC3)cc2)c1,1.2,-3.2,10.2,-12.2,4.8,0.6
Cc1cccc(C2(c3cccc(C)c3)CC2C(=O)Nc2ccc([N+](=O)[O-])cc2O)c1 (centres undefined),24.6,-3.0,-11.2,25.6*,-14.6,6.4
CC(C)CN(CCNC(=O)CN1C(=O)CSc2ccc(S(=O)(=O)N3CCOCC3)cc21)CC(C)C,40.4*,-6.0,-2.5,0.3,-10.3,-0.5
Cc1cccc(CSCCNC(=O)c2ccc(N(C)S(=O)(=O)c3ccccc3)cc2)c1,3.9,-0.8,18.6,3.6,-4.7,4.8
CCOC(=O)c1ccc(N2CCN(c3cc(C)ccc3C)CC2)c(N)c1,-3.6,-8.4,-18.5,-20.3,0.3,1.1
C=CCn1c(SCC(=O)Nc2nc(C)cs2)nnc1C(C)NC(=O)c1ccccc1Cl (centres undefined),47.0*,-3.2,18.5,-3.8,-8.6,1.0
O=C(NCc1cccs1)c1ccc(S(=O)(=O)N2CCOCC2)cc1,-9.6,-3.2,17.3,-14.4,9.1,1.2
O=C1CC(c2ccco2)CC(O)=C1C=NCCN1CCNCC1 (centres undefined),38.8*,2.1,4.3,-6.2,-12.8,-0.5
Cc1ccccc1NCCC(=O)Nc1ccc(Cl)cc1,5.8,-6.8,-3.1,-13.5,-4.3,0.9
CC1=NNC(=O)/C1=C\c1cn(-c2ccccc2)nc1-c1cccs1,33.6*,1.8,-5.7,30.6*,-2.8,8.6
O=C1NC(=O)C(Cc2ccc(Cl)cc2)(c2ccccc2)N1 (centres undefined),-10.8,-1.6,10.5,-2.3,4.2,-0.2
CC(C)N(C(=O)CSc1nc2ccccc2n1Cc1ccc(F)cc1)C(C)C,32.3*,-3.2,1.3,9.6,-18.1,0.6
CCOC(=O)Cc1csc(NC(=O)Nc2ccc(OC(F)(F)F)cc2)n1,41.2*,5.0,-15.3,34.3*,-17.4,10.4

# Screening data from PubChem BioAssay.
